The record followed here is ChEMBL document CHEMBL3988442, “University of Dundee, Small-Polar-MMV Screening Library” (2021).

Each structure is given as a SMILES string. For some of these results: Results with a measured potency or affinity are listed apart.

Holding throughout (design): scale not given: direction of the effect not stated beside the values
The target in assay [1] is Protein translocase subunit SecA (Escherichia coli (strain K12)) (UniProt P10408). The assay is described as follows: Assay to Identify E. coli SecA ATPase Inhibitors. In kind it is functional. The conditions noted are these: 30 µM.
The target in assay [2] is T1, Ubiquitin-activating enzyme e1, putative (Leishmania donovani (strain BPK282A1)) (UniProt E9BSI1).
T1 sequence (whole entry): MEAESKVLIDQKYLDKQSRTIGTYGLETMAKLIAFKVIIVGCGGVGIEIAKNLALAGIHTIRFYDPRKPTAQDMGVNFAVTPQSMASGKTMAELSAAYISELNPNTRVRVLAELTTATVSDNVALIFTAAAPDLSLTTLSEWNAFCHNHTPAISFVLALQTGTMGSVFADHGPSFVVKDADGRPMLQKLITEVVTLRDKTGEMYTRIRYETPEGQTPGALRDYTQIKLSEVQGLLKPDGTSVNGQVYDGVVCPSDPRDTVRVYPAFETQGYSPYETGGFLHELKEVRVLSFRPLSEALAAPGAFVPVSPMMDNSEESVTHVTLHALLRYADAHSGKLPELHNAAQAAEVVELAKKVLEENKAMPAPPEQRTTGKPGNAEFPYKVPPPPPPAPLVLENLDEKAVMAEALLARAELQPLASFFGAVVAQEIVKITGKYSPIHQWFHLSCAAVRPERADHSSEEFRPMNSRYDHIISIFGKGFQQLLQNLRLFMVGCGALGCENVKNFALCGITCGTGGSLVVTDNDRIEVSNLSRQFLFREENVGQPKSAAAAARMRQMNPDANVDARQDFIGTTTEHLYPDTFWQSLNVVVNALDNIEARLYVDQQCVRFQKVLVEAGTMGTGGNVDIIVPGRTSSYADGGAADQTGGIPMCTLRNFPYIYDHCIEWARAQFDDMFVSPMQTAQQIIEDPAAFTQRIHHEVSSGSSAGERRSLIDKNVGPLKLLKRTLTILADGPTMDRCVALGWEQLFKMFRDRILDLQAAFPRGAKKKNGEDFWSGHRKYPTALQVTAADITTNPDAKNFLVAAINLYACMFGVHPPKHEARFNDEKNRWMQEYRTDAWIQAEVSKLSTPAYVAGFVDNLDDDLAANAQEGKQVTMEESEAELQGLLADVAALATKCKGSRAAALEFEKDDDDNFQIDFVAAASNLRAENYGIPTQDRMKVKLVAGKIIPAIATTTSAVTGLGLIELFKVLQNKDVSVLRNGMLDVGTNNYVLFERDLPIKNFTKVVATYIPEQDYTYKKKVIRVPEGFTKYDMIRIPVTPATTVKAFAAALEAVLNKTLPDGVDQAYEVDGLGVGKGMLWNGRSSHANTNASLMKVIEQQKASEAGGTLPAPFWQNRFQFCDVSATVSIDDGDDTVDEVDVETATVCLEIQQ
Nature of the assay: Leishmania donovani Ubiquitin Activating Enzyme (LdE1). In kind it is functional. To be noted: 30 µM.

In assay [3] the target is AMP-activated protein kinase, AMPK (Homo sapiens) (UniProt P54646+O43741+P54619+Q9UGJ0+Q9Y478+Q13131+Q9UGI9). Nature of the assay: AMP-dependent Kinase enzyme assay. An in vitro enzyme assay that detects ADP turnover that is directly proportional to AMPK activity. This uses naive AMPK that is activated during the assay with MK-8722. In kind it is functional. The conditions noted are these: 30 µM.

Assay [4] has as its target Sialic acid-binding Ig-like lectin 9 (Homo sapiens) (UniProt Q9Y336). The assay is described as follows: Hs-Siglec9 ALPHAscreen SOP 20170721. The conditions noted are these: 10 µM. (In general: Alpha assays give light when donor and acceptor beads are brought close together.)
The next assay relates to Trypanosoma cruzi. Nature of the assay: Trypanosoma cruzi phosphomannomutase and mannose-1-phosphate guanylyltransferase assay. It is filed as functional. The conditions noted are these: 10 µM.
Assay [5] concerns the target T2, Arginase-2, mitochondrial (Homo sapiens) (UniProt P78540).
T2 sequence (whole entry): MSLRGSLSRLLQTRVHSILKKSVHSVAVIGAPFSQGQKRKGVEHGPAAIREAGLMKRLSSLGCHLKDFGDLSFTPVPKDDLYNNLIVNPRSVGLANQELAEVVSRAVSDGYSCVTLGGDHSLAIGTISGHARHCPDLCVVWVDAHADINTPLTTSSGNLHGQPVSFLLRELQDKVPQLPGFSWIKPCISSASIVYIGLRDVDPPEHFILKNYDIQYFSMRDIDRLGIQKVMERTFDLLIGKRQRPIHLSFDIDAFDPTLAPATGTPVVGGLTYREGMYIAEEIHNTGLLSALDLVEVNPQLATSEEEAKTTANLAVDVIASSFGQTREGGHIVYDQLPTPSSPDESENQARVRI
The assay is described as follows: in vitro enzyme assay to detect the production of urea directly proportional to the activity of Arginase II. Also: in the data most compounds retested in dose-response had high values. In kind it is functional. To be noted: 33.3 µM.

Assay [6] has as its target T3, Proteasome subunit beta (Trypanosoma cruzi) (UniProt O96673).
T3 sequence (whole entry): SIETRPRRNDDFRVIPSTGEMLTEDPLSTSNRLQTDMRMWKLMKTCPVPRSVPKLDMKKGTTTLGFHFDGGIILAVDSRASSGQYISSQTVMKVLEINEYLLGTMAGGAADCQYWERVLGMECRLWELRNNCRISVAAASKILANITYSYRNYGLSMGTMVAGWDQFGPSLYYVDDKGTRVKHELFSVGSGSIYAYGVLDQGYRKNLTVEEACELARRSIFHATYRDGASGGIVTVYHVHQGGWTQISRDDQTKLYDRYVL
Nature of the assay: Trypanosoma cruzi proteasome chymotrypsin-like activity (TcProtChymo) assay. Also: in the data most compounds retested in dose-response had high values. It is filed as functional. To be noted: 9.37 µM.

For another assay, the species on record is Homo sapiens. The assay is described as follows: To identify inhibition of the IFN signalling (Jak-Stat) pathway via expression of an eGFP reporter gene under the control of an IFN-stimulated response element (ISRE) containing MxA promoter. The conditions noted are these: 30 µM. In kind it is functional.
In assay [7] the target is T4, Tyrosyl-tRNA synthetase, putative (Trypanosoma cruzi (strain CL Brener)) (UniProt Q4DSP6).
T4 sequence (whole entry): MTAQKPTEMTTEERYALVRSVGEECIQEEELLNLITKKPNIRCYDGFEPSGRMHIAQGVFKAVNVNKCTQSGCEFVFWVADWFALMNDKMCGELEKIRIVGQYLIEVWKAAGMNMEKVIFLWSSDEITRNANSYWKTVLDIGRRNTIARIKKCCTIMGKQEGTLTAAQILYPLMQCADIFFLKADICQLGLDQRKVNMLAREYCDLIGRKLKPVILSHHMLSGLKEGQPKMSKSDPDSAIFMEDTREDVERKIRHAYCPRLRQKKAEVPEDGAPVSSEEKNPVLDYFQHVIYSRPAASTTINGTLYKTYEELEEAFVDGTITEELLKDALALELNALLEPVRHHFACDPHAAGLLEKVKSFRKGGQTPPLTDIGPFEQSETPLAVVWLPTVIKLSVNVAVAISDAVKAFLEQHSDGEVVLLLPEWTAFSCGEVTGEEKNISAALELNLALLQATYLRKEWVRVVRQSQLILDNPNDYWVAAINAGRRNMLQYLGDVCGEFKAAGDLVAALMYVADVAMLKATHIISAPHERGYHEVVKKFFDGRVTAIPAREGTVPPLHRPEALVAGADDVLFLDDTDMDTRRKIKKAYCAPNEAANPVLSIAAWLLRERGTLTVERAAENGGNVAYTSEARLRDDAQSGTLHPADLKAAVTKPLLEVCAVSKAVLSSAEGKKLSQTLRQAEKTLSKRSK
The assay is described as follows: Trypanosoma cruzi tyrosyl tRNA synthetase (TcYRS) _High Tyrosine SOP. Also: in the data most compounds retested in dose-response had high values. The conditions noted are these: 30 µM. It is filed as functional.

In assay [8] the target is T4, Tyrosyl-tRNA synthetase, putative (Trypanosoma cruzi (strain CL Brener)). The assay is described as follows: Trypanosoma cruzi tyrosyl tRNA synthetase (TcYRS) SOP. In kind it is functional. To be noted: 30 µM.
Assay [9] concerns the target Chromo domain-containing protein 1 (Saccharomyces cerevisiae (strain ATCC 204508 / S288c) (Baker's yeast)) (UniProt P32657). The assay is described as follows: ScCHD-1 Enzyme Inhibition Assay. Also: in the data most compounds retested in dose-response had high values. It is filed as functional. To be noted: 30 µM.

Chain of Chromo domain-containing protein 1 (Saccharomyces cerevisiae (strain ATCC 204508 / S288c) (Baker's yeast)) (P32657 whole entry, the tested form may be a part): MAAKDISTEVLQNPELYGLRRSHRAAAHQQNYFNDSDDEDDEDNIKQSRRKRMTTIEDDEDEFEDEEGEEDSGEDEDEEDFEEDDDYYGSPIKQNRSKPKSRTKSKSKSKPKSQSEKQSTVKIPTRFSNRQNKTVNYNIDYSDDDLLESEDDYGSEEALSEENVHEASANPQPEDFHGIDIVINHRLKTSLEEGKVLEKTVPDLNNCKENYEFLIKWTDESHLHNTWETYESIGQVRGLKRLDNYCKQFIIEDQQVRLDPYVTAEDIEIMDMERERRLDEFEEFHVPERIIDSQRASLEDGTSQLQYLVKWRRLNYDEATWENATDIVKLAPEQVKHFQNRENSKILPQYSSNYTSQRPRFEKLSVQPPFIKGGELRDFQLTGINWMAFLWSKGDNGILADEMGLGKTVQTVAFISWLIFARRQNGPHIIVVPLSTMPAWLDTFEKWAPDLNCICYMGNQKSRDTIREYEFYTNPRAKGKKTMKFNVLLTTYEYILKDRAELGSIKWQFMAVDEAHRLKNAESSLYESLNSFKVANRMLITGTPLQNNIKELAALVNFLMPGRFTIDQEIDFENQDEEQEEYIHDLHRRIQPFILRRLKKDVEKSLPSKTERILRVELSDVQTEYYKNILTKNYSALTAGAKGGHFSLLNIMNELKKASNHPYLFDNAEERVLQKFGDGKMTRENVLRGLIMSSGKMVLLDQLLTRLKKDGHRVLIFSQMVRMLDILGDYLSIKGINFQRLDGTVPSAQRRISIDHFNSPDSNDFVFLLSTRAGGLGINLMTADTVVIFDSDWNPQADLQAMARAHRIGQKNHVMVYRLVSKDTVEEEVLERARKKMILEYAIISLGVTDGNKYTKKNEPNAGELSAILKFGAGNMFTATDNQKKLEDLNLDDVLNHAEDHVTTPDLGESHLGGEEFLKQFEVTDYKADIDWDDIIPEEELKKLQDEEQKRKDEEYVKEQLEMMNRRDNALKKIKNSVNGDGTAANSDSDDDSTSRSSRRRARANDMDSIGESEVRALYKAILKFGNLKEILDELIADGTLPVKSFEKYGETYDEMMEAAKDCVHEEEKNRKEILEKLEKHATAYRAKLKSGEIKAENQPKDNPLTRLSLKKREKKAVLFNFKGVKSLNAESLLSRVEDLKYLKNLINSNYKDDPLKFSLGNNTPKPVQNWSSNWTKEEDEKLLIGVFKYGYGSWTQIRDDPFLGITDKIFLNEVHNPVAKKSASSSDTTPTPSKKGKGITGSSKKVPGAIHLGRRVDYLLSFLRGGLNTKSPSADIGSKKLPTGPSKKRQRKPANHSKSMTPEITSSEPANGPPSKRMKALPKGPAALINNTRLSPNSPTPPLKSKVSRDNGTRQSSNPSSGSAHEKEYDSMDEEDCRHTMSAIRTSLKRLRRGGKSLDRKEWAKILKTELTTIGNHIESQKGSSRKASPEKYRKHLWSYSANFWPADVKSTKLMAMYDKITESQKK
Chain of Sialic acid-binding Ig-like lectin 9 (Homo sapiens) (Q9Y336 whole entry): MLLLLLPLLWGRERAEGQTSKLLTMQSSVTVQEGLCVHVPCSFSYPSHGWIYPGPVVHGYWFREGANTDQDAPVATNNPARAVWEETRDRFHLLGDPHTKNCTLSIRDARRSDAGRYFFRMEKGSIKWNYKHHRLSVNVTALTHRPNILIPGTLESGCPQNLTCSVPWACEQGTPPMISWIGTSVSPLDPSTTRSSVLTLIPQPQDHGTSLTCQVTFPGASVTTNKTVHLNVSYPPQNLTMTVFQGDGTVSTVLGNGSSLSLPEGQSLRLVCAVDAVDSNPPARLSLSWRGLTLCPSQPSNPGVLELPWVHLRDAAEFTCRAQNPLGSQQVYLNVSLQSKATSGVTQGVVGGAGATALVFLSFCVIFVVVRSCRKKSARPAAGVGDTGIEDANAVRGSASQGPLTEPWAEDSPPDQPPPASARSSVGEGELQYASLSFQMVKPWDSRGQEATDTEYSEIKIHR
Chain of Protein translocase subunit SecA (Escherichia coli (strain K12)) (P10408 whole entry): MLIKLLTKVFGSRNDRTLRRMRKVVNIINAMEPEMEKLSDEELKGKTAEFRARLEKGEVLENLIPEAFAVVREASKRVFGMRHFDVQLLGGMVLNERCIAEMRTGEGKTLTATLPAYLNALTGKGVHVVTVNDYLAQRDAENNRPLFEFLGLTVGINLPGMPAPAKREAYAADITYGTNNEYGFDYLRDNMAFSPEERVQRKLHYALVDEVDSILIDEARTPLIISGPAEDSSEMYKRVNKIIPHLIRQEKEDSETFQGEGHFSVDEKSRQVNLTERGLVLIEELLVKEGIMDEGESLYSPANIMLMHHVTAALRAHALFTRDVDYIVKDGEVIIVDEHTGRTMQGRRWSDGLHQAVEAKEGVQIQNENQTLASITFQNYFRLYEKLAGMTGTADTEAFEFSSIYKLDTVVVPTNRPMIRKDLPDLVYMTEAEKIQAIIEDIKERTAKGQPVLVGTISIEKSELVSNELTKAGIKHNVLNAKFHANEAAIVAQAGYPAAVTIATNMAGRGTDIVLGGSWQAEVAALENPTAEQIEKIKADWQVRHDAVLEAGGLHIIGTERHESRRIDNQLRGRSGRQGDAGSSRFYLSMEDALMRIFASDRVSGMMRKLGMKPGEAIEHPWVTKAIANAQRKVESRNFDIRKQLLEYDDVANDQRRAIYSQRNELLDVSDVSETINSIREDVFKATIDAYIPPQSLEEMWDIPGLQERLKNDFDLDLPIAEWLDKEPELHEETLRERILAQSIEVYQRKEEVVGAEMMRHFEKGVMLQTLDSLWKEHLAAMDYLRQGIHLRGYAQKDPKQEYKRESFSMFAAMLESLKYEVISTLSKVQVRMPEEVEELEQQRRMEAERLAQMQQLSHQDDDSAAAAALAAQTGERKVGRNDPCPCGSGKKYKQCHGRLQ

As for `CC(C)n1c(C2CCCN(CCS(C)(=O)=O)C2)nc2ccccc21` (stereo not drawn), the Percent Effect was -2.02% in [1]; 8.11% in assay [2]; 1.95% in assay [3]; -0.0156% in assay [4]; 0.586% in the assay with Trypanosoma cruzi; 13.8% in assay [5]. The Percent Effect in assay [6] was 7.69%; in the assay listed under Homo sapiens, -5.65%; in assay [7], 5.94%; in assay [8], 8.54%; in assay [9], -2.93%.
Regarding `COC(=O)CCC(=O)N1CCc2[nH]nc(-c3ccc4c(c3)OCO4)c2C1`, the Percent Effect in [1] is -2.09%; in assay [2], 8.11%; in [3] it was 6.85%; in assay [4], 21.3%; with Trypanosoma cruzi it was 5.18%; in [5] it was 11.2%. For the same compound, the Percent Effect was 0.258% in assay [6]; -7.33% in the assay listed under Homo sapiens; 2.15% in [7]; 6.17% in assay [8]; -11.9% in assay [9].
As for `Cc1nc(CCN(C)C(=O)C2COc3ccccc3C2)no1` (stereo not drawn), the Percent Effect was -7.54% in [1]; 13% in [2]; -6.34% in assay [3]; 19.8% in assay [4]; 8.55% in the assay on Trypanosoma cruzi; 5.52% in assay [5]. The Percent Effect in [6] is 16.1%; in the assay listed under Homo sapiens, -0.00401%; in [7] it was 5.38%; in assay [8] it was 13.6%; in assay [9], -7.23%.
As to `CC(=O)N(Cc1noc(C)n1)C1CCN(Cc2ccon2)C1` (stereo not drawn), the Percent Effect is -2.71% in assay [1]; 21.5% in [2]; -1.98% in assay [3]; -4.08% in assay [4]; 1.13% with Trypanosoma cruzi; -3.66% in assay [5]. The Percent Effect in assay [6] came out at 22.3%; in the assay filed under Homo sapiens it was 10.2%; in [7], 3.12%; in [8], 15.2%; in assay [9] it was 52.1%.
For `CN(C)C(=O)N1C[C@H]2CN(Cc3cccc(F)c3)C(=O)[C@H]2C1`, the Percent Effect is -4.01% in [1]; 10.8% in assay [2]; 7.46% in [3]; -7.24% in assay [4]; -4.2% in the assay with Trypanosoma cruzi; 0.955% in assay [5]. Besides, the Percent Effect was 20.9% in assay [6]; 4.49% in the assay filed under Homo sapiens; 0% in assay [7]; -7.69% in assay [8]; -1.2% in assay [9].
For the compound `Cc1cc(C[C@@H]2CCC[C@H]2NCc2ccccc2C(F)(F)F)on1`, the Percent Effect in assay [1] is -4.94%; in assay [2] it was 1.35%; in assay [3] it was 8.14%; in assay [4], -0.325%; with Trypanosoma cruzi it was 0%; in assay [5] it was 2.55%. The Percent Effect in assay [6] was 6.4%; in the assay listed under Homo sapiens, 13.5%; in [7], 2.15%; in assay [8] it was 9.09%; in assay [9], -10.5%.
Regarding `Cn1cnnc1C1CCCN(C(=O)c2ccc3c(c2)OCCCO3)C1` (stereo not drawn), the Percent Effect in assay [1] is -6.73%; in assay [2], 18.2%; in assay [3], -5.65%; in [4], -3.72%; in the assay with Trypanosoma cruzi, 3.04%; in assay [5], 0.21%. The Percent Effect was 15.3% in assay [6]; -4.88% in the assay filed under Homo sapiens; 4.76% in assay [7]; 23.5% in assay [8]; -15.9% in assay [9].
In the case of `O=C(Cn1ccc2sccc2c1=O)NCc1ccc2c(c1)OCO2`, the Percent Effect in assay [1] is -3.35%; in assay [2], 5.2%; in assay [3], 2.53%; in assay [4] it was 0.145%; in the assay on Trypanosoma cruzi, -5.62%; in assay [5] it was 4.52%. Also, the Percent Effect in [6] is 4.53%; in the assay listed under Homo sapiens, 1.29%; in assay [7], 5.29%; in assay [8], 11.5%; in assay [9], -2.27%.
